# According to PubChem BioAssay:
# The source made the active and inactive calls. Unless noted, no rule for the calls is given here.
# What was measured:
# [1] = test system: Wnt5a (protein binding on small-molecule microarray); experiment: small molecules binding Wnt5a protein – biophysical, small-molecule microarray, 635/667 nm fluorescence, primary screen (AID 1142); details: 635 nm fluorescence, higher = more signal;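 also: fluorescence read at 667 nm with signal to noise per printed feature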
# [2] = ATP-based viability of Huh7 replicon cells – cell-based, CellTiter-Glo luminescence, basal, 48 h, cytotoxicity control for HCV replication inhibitor project, primary screen (AID 1143); details: higher = more signal, called active from +8 up or from −8 down;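 also: Huh7 hepatoma cells carrying a hepatitis C replication reporter with no stimulus; test concentration not given here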
# [3] = Pseudomonas biofilm growth suppression – PAO1 strain, BacTiter-Glo luminescence, LB-PBS, primary screen (AID 1144); details: P. aeruginosa PAO1 biofilm, 12 h, higher = more signal
# [4] = basal CRE-LacZ reporter activity in PC12 – cell-based, unstimulated, primary screen (AID 1145); details: no forskolin, luminescence, 4.5 h, higher = more signal, called active from +8 up or from −8 down
# [5] = forskolin-driven CRE-LacZ activity in PC12 – cell-based, CRE-LacZ reporter, forskolin-stimulated, primary screen (AID 1146); details: luminescence, 4.5 h, higher = more signal, called active from +8 up or from −8 down;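 also: PC12 cells with 6xCRE LacZ reporter stimulated by forskolin 10 µM; beta-galactosidase reporter signal reflecting CREB driven transcription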
# [6] = target: Streptavidin (Streptomyces avidinii) (UniProt P22629); experiment: compounds binding control protein streptavidin – biophysical, small-molecule microarray, 635/667 nm fluorescence, artefact control for SMM compound annotation, primary screen (AID 1147); details: higher = more signal;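 also: signal reflects streptavidin binding to arrayed compounds as a control protein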
# [7] = probe aInhba binding on compound microarray – biochemical, small-molecule microarray, 635/667 nm fluorescence, primary screen (AID 1148); details: higher = more signal;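 also: score merges 667nm spot fluorescence with signal-to-noise for antibody binding to printed compounds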
# Torsin-1A (Homo sapiens) [8] = target: Torsin-1A (Homo sapiens) (UniProt O14656); experiment: TOR1A wild-type binding on microarray – cell lysate, small-molecule microarray, lysate, 635/667 nm, primary screen (AID 1149); details: COS7 hTOR1A-WT lysate, 635 nm fluorescence, higher = more signal
# Torsin-1A (Homo sapiens) [9] = target: Torsin-1A (Homo sapiens) (UniProt O14656); experiment: torsin A mutant lysate binding on microarrays – cell lysate, small-molecule microarray, COS7 lysate, 635/667 nm fluorescence, primary screen (AID 1150); details: COS7 hTOR1A mutant lysate, 635 nm fluorescence, higher = more signal;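 also: score pools 667 nm emission and signal to noise measuring lysate protein binding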
# [10] = test system: Sonic hedgehog protein (Shh); experiment: Sonic hedgehog microarray binding compounds – biochemical, small-molecule microarray, 635/667 nm fluorescence, primary screen (AID 1151); details: 635 nm fluorescence, higher = more signal;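 also: Shh protein binding to compounds spotted on small-molecule microarray slides; score combines spot fluorescence intensity with signal-to-noise across triplicate slides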
# [11] = optical density shifts of acrAB sulA E. coli – strain DRC41, OD650, 48 h, E. coli filamentation inducer project, primary screen (AID 1152); details: higher = more signal, called active from +8 up or from −8 down;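 also: E. coli MC1000 strain DRC41 lacking acrAB efflux pump and sulA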
# [12] = probe aLefty1 binding on compound microarray – biochemical, small-molecule microarray, 635/667 nm fluorescence, primary screen (AID 1153); details: higher = more signal;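 also: score merges spot fluorescence with signal-to-noise ratio from the scanned slide images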
# [13] = plasmodial surface anion channel blockers, osmotic lysis – cell-based, P. falciparum Indochina, OD700, 1 h, primary screen (AID 1154); details: P. falciparum Indochina infected RBC osmotic lysis, higher = more signal, called active from +8 up or from −8 down
# [14] = plasmodial surface anion channel blockers, osmotic lysis – cell-based, P. falciparum Indochina, OD700, 2 h, primary screen (AID 1155);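 also: lysis reports solute entry through the parasite surface anion channel PSAC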; details: P. falciparum Indochina infected erythrocytes, higher = more signal, called active from +8 up or from −8 down
# [15] = changes in parasitized red cell lysis, either direction – P. falciparum Indochina, OD700, 3 h, PSAC antagonist project, primary screen (AID 1156); details: P. falciparum-infected erythrocytes, osmotic lysis, higher = more signal, called active from +8 up or from −8 down
# [16] = plasmodial surface anion channel blockers, osmotic lysis – cell-based, P. falciparum Indochina, OD700, 18 h, primary screen (AID 1157); details: P. falciparum Indochina infected erythrocytes, osmotic lysis OD700, 18 h; higher = more signal, called active from +8 up or from −8 down
# [17] = S6 kinase pathway phospho-S6 level changes – cell-based, A549, cytoblot, luminescence, serum-stimulated, primary screen (AID 1158); details: 5 h, higher = more signal;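 also: serum-stimulated A549 lung adenocarcinoma cells; signal is phosphorylated S6 detected by cytoblot immunostaining with HRP secondary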
# [18] = target: NADPH oxidase 2 (Homo sapiens) (UniProt P04839); experiment: compounds shifting NOX2 Amplex Red fluorescence – cell-based, HEK293-NOX2, PMA-stimulated, NOX inhibitor project, primary screen (AID 1159); details: 45 min, higher = more signal, called active from +8 up or from −8 down; also: test concentration not given here
# [19] = target: NADPH oxidase 4 (Homo sapiens) (UniProt Q9NPH5); experiment: compounds shifting NOX4 Amplex Red fluorescence – cell-based, HEK293-NOX4, tetracycline-induced, NOX inhibitor project, primary screen (AID 1160); details: HEK293-NOX4, Amplex Red H2O2 fluorescence, 45 min; higher = more signal, called active from +8 up or from −8 down
# [20] = target: NADPH oxidase 5 (Homo sapiens) (UniProt Q96PH1); experiment: compounds shifting NOX5 Amplex Red fluorescence – cell-based, HEK293-NOX5, NOX inhibitor project, primary screen (AID 1161); details: HEK293-NOX5, ionomycin, 45 min, higher = more signal
# NADPH oxidase 5 (Homo sapiens), sequence (Q96PH1 whole entry, looked up): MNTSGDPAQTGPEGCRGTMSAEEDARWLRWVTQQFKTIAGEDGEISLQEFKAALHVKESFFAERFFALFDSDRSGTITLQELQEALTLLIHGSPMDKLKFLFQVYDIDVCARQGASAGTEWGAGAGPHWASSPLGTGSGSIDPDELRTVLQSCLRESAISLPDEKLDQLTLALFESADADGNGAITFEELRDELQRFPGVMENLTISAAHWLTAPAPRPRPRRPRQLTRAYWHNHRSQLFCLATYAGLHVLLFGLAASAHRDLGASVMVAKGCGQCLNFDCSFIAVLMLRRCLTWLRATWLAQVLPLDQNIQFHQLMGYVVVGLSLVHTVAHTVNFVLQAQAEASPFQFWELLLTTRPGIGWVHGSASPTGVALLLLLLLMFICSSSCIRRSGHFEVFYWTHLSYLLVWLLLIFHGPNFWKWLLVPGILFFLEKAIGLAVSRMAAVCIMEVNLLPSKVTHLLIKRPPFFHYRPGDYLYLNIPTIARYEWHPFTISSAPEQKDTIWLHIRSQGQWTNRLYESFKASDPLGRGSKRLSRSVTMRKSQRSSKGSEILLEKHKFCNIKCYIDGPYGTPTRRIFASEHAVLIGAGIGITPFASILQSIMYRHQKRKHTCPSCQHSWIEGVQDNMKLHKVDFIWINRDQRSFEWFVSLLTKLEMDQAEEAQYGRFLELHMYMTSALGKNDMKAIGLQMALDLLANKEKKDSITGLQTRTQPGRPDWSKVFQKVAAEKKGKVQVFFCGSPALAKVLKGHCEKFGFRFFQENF
# Streptavidin (Streptomyces avidinii), sequence (P22629 whole entry, looked up): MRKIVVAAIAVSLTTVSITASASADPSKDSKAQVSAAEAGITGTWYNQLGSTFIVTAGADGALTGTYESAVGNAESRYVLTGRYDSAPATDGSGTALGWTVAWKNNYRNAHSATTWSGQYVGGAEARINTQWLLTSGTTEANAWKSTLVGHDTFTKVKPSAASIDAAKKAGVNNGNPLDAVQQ
# NADPH oxidase 2 (Homo sapiens), sequence (P04839 whole entry, looked up): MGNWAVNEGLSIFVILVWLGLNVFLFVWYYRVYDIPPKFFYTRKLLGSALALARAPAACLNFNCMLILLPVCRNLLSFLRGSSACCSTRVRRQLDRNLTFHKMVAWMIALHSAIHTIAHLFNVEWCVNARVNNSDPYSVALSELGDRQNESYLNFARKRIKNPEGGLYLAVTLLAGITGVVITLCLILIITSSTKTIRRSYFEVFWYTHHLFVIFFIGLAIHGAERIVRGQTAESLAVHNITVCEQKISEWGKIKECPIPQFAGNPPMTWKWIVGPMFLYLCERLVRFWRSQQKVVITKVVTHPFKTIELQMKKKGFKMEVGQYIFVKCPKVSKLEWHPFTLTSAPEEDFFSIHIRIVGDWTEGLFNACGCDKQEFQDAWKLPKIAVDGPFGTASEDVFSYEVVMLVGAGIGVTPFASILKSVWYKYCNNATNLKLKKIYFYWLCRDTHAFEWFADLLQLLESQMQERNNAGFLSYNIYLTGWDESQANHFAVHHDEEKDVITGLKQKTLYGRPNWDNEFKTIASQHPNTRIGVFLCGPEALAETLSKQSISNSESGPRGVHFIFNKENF
# NADPH oxidase 4 (Homo sapiens), sequence (Q9NPH5 whole entry, looked up): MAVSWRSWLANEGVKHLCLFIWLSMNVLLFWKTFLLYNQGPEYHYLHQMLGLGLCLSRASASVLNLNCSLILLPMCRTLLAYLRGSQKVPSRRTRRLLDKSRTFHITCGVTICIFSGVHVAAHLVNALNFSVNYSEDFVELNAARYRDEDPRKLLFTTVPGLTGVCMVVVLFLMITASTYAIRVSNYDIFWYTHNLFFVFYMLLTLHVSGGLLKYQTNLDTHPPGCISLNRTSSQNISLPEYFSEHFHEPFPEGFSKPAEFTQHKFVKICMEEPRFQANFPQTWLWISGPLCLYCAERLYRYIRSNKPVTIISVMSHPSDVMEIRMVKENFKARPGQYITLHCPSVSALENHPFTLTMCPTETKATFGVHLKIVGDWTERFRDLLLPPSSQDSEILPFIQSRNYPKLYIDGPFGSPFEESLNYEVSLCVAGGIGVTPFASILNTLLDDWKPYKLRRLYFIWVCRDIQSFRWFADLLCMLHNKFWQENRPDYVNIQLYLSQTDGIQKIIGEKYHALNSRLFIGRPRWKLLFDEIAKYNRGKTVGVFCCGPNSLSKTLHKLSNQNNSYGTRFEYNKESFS
# Torsin-1A (Homo sapiens), sequence (O14656 whole entry, looked up): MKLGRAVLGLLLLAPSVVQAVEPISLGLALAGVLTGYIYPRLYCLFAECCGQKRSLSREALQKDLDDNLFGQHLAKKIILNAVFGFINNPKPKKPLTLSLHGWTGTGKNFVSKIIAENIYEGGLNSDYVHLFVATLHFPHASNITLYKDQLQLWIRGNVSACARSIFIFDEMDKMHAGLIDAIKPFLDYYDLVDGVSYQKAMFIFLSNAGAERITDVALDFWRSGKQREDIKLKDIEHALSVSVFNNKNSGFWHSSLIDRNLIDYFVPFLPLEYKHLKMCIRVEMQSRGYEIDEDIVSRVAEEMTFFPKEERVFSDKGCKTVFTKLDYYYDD
Compound,composite z-score [1],z-score [2],z-score [3],z-score [4],z-score [5],composite z-score [6],composite z-score [7],composite z-score (Torsin-1A (Homo sapiens) [8]),composite z-score (Torsin-1A (Homo sapiens) [9]),composite z-score [10],z-score [11],composite z-score [12],z-score [13],z-score [14],z-score [15],z-score [16],z-score [17],z-score [18],z-score [19],z-score [20]
C[N+](C)(C)CCCC[C@@H]1NC(=O)[C@@H]2C[C@H](C(=O)NCc3ccc(F)cc3)[C@H](c3ccc(O)cc3)N2C1=O,-0.176,-0.0669 (inactive),-1.22 (inactive),0.692 (inactive),0.663 (inactive),-0.369,-0.0963,0.965,0.729,1.64,-0.7 (inactive),-0.0186,0.936 (inactive),0.376 (inactive),-1.65 (inactive),0.104 (inactive),0.567,0.274 (inactive),0.22 (inactive),1.17
NC(=O)N1C(=O)C2C(C1=O)C1C=C(CCCO)C2C(c2ccc(CN3CCCC3)cc2)N1Cc1sc2ccccc2c1Cl (stereo not given),-0.24,-3.46 (inactive),0.386 (inactive),-0.0602 (inactive),-1.08 (inactive),0.558,-0.268,-0.174,0.823,0.287,-0.711 (inactive),-0.251,3.48 (inactive),0.894 (inactive),0.363 (inactive),0.504 (inactive),0.457,-0.101 (inactive),0.353 (inactive),0.198
COC(=O)[C@@]1(Cc2ccc(OC)cc2)[C@H]2c3cc(C(=O)N4CCCC4)n(Cc4c(CO)[nH]cc(C)c4=O)c3C[C@H]2CN1C(=O)c1ccccc1,0.702,-1.1 (inactive),-0.101 (inactive),0.37 (inactive),1.41 (inactive),1.51,0.0569,0.272,1.25,-0.65,-0.552 (inactive),0.213,0.843 (inactive),-0.163 (inactive),0.455 (inactive),-1.46 (inactive),2.57,0.753 (inactive),0.386 (inactive),-4.96
[N-]=[N+]=Nc1ccccc1C[C@@]1(C(=O)NCC(O)CO)N=C(c2ccc(OCCCO)cc2)O[C@@H]1c1ccccc1 (stereo not given in full),0.674,-3.5 (inactive),0.557 (inactive),-0.16 (inactive),-0.57 (inactive),1.45,0.0047,0.744,0.944,-0.538,0.445 (inactive),0.102,26.6 (active),14.1 (active),2.05 (inactive),1.87 (inactive),0.122,2.51 (inactive),0.662 (inactive),-0.946
O=C(NCCN1CCOCC1)[C@@H]1c2ccccc2C(=O)N(Cc2ccccc2C(F)(F)F)[C@H]1c1ccc(CO)cc1,-0.316,-0.0154 (inactive),0.151 (inactive),0.324 (inactive),-1.32 (inactive),-1.12,-0.224,-0.691,0.0912,-0.112,0.736 (inactive),-0.418,2.76 (inactive),-0.191 (inactive),1.15 (inactive),0.158 (inactive),-0.328,0.523 (inactive),0.484 (inactive),0.772
NCCCCCCNC(=O)[C@@H]1C[C@@H]2C(=O)N3CCC[C@H]3C(=O)N2[C@@H]1c1cccc(OCCO)c1,0.587,-0.182 (inactive),0.884 (inactive),-0.386 (inactive),-1.43 (inactive),0.56,-0.024,2.21,1.07,0.513,1.82 (inactive),0.012,4.29 (inactive),-0.643 (inactive),1.53 (inactive),-1.8 (inactive),-0.0015,1.62 (inactive),1.42 (inactive),0.99
COC(=O)[C@@]1(Cc2ccc(F)cc2)[C@H]2c3cc(C(=O)N4CCCC4)n(Cc4ccccn4)c3C[C@H]2CN1C(=O)c1ccccc1,0.739,-1.56 (inactive),0.261 (inactive),0.966 (inactive),1.35 (inactive),0.498,0.522,-0.578,0.738,-0.138,-1.9 (inactive),0.0479,2.2 (inactive),0.404 (inactive),0.893 (inactive),0.987 (inactive),0.0347,0.553 (inactive),-1.33 (inactive),-2.47
CC(C)C(=C=CC[C@H](O)c1ccccc1OCCO)C[C@H](O)c1cc(Cl)cc(Cl)c1O,0.192,-0.825 (inactive),-0.328 (inactive),14.6 (active),1.59 (inactive),0.855,0.0966,0.786,1.06,1.85,-0.279 (inactive),0.199,19.5 (active),4.2 (inactive),-0.25 (inactive),1.44 (inactive),-0.383,-1.24 (inactive),-1.67 (inactive),-1.88
O=C(O)[C@H](Cc1ccccc1)n1cc(C2(O)CCCCC2)nn1,0.0358,0.316 (inactive),0.552 (inactive),0.367 (inactive),0.317 (inactive),-0.338,-0.0221,0.221,0.327,-0.0164,-0.976 (inactive),0.592,0.0438 (inactive),-0.879 (inactive),-0.472 (inactive),-0.281 (inactive),0.347,1.01 (inactive),0.715 (inactive),0.31
CC(=O)c1ccc(C(O)C2C=CC3C(=O)N(c4ccccc4)C(=O)C3N2Nc2ccc(C(C)C)cc2)cc1 (stereo not given),0.0129,-1.16 (inactive),-0.853 (inactive),1.4 (inactive),-0.17 (inactive),1.43,0.361,-0.127,0.135,0.295,-1.08 (inactive),0.281,12.7 (active),3.03 (inactive),1.42 (inactive),1.47 (inactive),-0.617,-1.6 (inactive),-1.6 (inactive),-2.08
CN1C(=O)C2C=CC(C(O)c3ccc(-c4ccccc4)s3)N(NC(=O)OC(C)(C)C)C2C1=O (stereo not given),-0.423,0.531 (inactive),0.146 (inactive),0.436 (inactive),-0.0651 (inactive),1.38,0.0069,-0.043,0.564,0.0221,-0.898 (inactive),0.335,0.976 (inactive),0.524 (inactive),-0.254 (inactive),0.998 (inactive),-1.06,-0.0373 (inactive),-1.58 (inactive),-0.722
CN(C)CCCCNC(=O)[C@H]1C[C@H]2C(=O)N3CCC[C@H]3C(=O)N2[C@H]1c1cccc(OCCO)c1,-0.202,0.196 (inactive),-1.17 (inactive),0.0043 (inactive),-0.258 (inactive),1.89,-0.0403,-0.107,0.98,1.17,-0.019 (inactive),0.517,2.99 (inactive),0.502 (inactive),0.348 (inactive),0.178 (inactive),-0.0038,0.787 (inactive),1.37 (inactive),0.803
CCOC(=O)c1cn(C[C@H](Cc2ccccc2)NC(=O)N[C@H](CO)CCc2oc(C(C)=O)c(C(=O)OC)c2C(=O)OC)nn1,0.0532,-2.84 (inactive),0.279 (inactive),1.4 (inactive),-0.158 (inactive),0.486,-0.0762,0.439,0.692,1.63,-0.427 (inactive),0.143,1.14 (inactive),-1.06 (inactive),0.661 (inactive),-0.473 (inactive),0.0878,-3.04 (inactive),-3.25 (inactive),-1.9
CCOC(=O)C[C@H]1[C@H](OC(=O)c2ccccc2-c2ccccc2)[C@@H](NC(=O)c2ccc3ccccc3c2)c2cc(OCCCO)ccc2N1C(=O)Cc1ccc(OC)cc1,0.23,0.0138 (inactive),0.619 (inactive),3.37 (inactive),0.654 (inactive),-0.0096,-0.128,0.0216,0.768,-0.314,-0.878 (inactive),-0.241,4.15 (inactive),0.403 (inactive),-0.681 (inactive),0.281 (inactive),0.12,0.0357 (inactive),1.02 (inactive),1.01
CC(C)N1C(=O)C[C@@](C(=O)NCCN2CCOCC2)(c2ccc([N+](=O)[O-])cc2)[C@H]1c1ccc(CO)cc1,-0.182,-2.94 (inactive),-1.4 (inactive),-0.295 (inactive),0.668 (inactive),-0.919,-0.154,-2.27,1.04,-1.1,0.344 (inactive),-0.832,1.63 (inactive),-0.0494 (inactive),1.53 (inactive),0.35 (inactive),0.265,-0.54 (inactive),-0.685 (inactive),-2.46
CC(C)=CCCC=C(C)C(O)C1C=CC2C(=O)N(c3ccccc3)C(=O)C2N1Nc1ccc(C#N)cc1 (stereo not given),0.218,-2.81 (inactive),-1.21 (inactive),1.39 (inactive),-0.35 (inactive),0.555,0.0841,0.0747,0.536,0.335,-0.817 (inactive),0.304,15.5 (active),1.88 (inactive),0.918 (inactive),-1.08 (inactive),0.0382,-1.88 (inactive),-1.6 (inactive),-0.882
COC(=O)[C@@]1(Cc2ccccc2)[C@H]2c3cc(C(=O)N(C)C)n(CCSC(=N)N)c3C[C@H]2CN1C(=O)c1ccccc1,-0.042,0.0619 (inactive),-0.367 (inactive),0.583 (inactive),0.53 (inactive),-0.405,0.0444,-0.524,-0.209,-0.564,-0.817 (inactive),0.138,0.929 (inactive),0.542 (inactive),0.746 (inactive),0.494 (inactive),-0.0307,0.251 (inactive),-0.357 (inactive),-1.01
